Experimental data as given in PubChem BioAssay (NCI).
Compounds without any hit were thinned out: in the full panel of roughly 83,000, 20% have a hit.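 Cells were grown in 96-well plates and exposed to the test compound at a single concentration for 48 hours; results are reported as percent growth, with values below 10 considered active.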 The source made the active and inactive calls.

How the values were obtained:
Assay in all cases: NCI-60 one-dose screen, 48 h (100 = growth as untreated, 0 = no growth, -100 = all killed)
SR leukemia = conditions: 10 µM unless noted
RPMI-8226 leukemia = conditions: 10 µM unless noted
OVCAR-8 ovarian = conditions: 10 µM unless noted
OVCAR-5 ovarian = conditions: 10 µM unless noted
OVCAR-4 ovarian = conditions: 10 µM
SK-OV-3 ovarian = conditions: 10 µM unless noted
IGROV1 ovarian = conditions: 10 µM unless noted
OVCAR-3 ovarian = conditions: 10 µM unless noted
HS 578T breast = conditions: 10 µM unless noted
NCI/ADR-RES ovarian = conditions: 10 µM unless noted
T-47D breast = conditions: 10 µM unless noted
MDA-MB-435 melanoma = conditions: 10 µM unless noted
SW-620 colon = conditions: 10 µM unless noted
MCF7 breast = conditions: 10 µM unless noted
HCT-116 colon = conditions: 10 µM unless noted
HCC-2998 colon = conditions: 10 µM unless noted
KM12 colon = conditions: 10 µM unless noted
BT-549 breast = conditions: 10 µM unless noted

Measured: growth

CS(=O)(=O)c1cccnn1
inactive: SR leukemia 167% | RPMI-8226 leukemia 97% | OVCAR-8 ovarian 106% | OVCAR-5 ovarian 81.1% | OVCAR-4 ovarian 80.9% | SK-OV-3 ovarian 116% | IGROV1 ovarian 78% | OVCAR-3 ovarian 103% | HS 578T breast 89.2% | NCI/ADR-RES ovarian 96% | T-47D breast 95.2% | MDA-MB-435 melanoma 104% | SW-620 colon 95.5% | MCF7 breast 94% | HCT-116 colon 96.5% | HCC-2998 colon 110% | KM12 colon 106%

COc1cc2c(c(OC)c1)C1c3cc(OC)ccc3NC(=O)N1CC2 (stereo unspecified)
active: MDA-MB-435 melanoma 9.36%
inactive: SR leukemia 24% | RPMI-8226 leukemia 81.9% | OVCAR-8 ovarian 95.1% | OVCAR-5 ovarian 93.7% | OVCAR-4 ovarian 96.2% | SK-OV-3 ovarian 93.1% | IGROV1 ovarian 80.2% | OVCAR-3 ovarian 81.9% | HS 578T breast 90.2% | NCI/ADR-RES ovarian 51.5% | T-47D breast 88.7% | SW-620 colon 49.4% | MCF7 breast 58.3% | HCT-116 colon 65.2% | HCC-2998 colon 94% | KM12 colon 49.4%

CC1Cc2c(Cl)ncnc2N(C)c2ccc(O)cc21 (stereo unspecified)
inactive: SR leukemia 90.3% | RPMI-8226 leukemia 68.5% | OVCAR-8 ovarian 29.7% | OVCAR-5 ovarian 102% | OVCAR-4 ovarian 27% | SK-OV-3 ovarian 31.7% | IGROV1 ovarian 103% | OVCAR-3 ovarian 50.8% | HS 578T breast 28.8% | NCI/ADR-RES ovarian 17.3% | T-47D breast 81.7% | MDA-MB-435 melanoma 30.5% | SW-620 colon 38.1% | MCF7 breast 55.1% | HCT-116 colon 65.6% | HCC-2998 colon 59.4% | KM12 colon 10.4%

Nc1nc(N)c2c(n1)NC(c1ccc(F)cc1)C1CCc3ccccc3C1=N2 (stereo unspecified)
active: SR leukemia 9.32%
inactive: RPMI-8226 leukemia 42.3% | OVCAR-8 ovarian 70.4% | OVCAR-5 ovarian 110% | OVCAR-4 ovarian 36% | SK-OV-3 ovarian 63.9% | IGROV1 ovarian 83.6% | OVCAR-3 ovarian 48.2% | HS 578T breast 84.1% | NCI/ADR-RES ovarian 43.7% | T-47D breast 49.7% | SW-620 colon 67.3% | HCT-116 colon 31.9% | HCC-2998 colon 71.2% | KM12 colon 50.1%

COc1ccc2c(c1)C(C)Cc1c(Cl)ncnc1N2C (stereo unspecified)
active: SR leukemia -2.06% | RPMI-8226 leukemia -2.61% | OVCAR-8 ovarian 7% | OVCAR-4 ovarian 7.09% | OVCAR-3 ovarian 2.22% | NCI/ADR-RES ovarian 2.03% | T-47D breast 4.2% | MDA-MB-435 melanoma -25.2% | SW-620 colon 3.63% | HCT-116 colon 7.03% | KM12 colon 4.12%
inactive: OVCAR-5 ovarian 41.5% | SK-OV-3 ovarian 12.2% | IGROV1 ovarian 23.7% | HS 578T breast 16.9% | HCC-2998 colon 22.3%

COc1ccc(C=C2c3ccccc3-c3ccccc32)cc1
inactive: SR leukemia 23.4% | RPMI-8226 leukemia 68.2% | OVCAR-8 ovarian 67.1% | OVCAR-5 ovarian 92.4% | OVCAR-4 ovarian 80.2% | SK-OV-3 ovarian 60.6% | IGROV1 ovarian 58.3% | OVCAR-3 ovarian 18% | HS 578T breast 56.3% | NCI/ADR-RES ovarian 20.2% | T-47D breast 46.6% | SW-620 colon 19.4% | MCF7 breast 13% | HCT-116 colon 16.9% | HCC-2998 colon 73.6% | KM12 colon 24.8%

CCOc1ccc2sc(NS(=O)(=O)c3ccc(N)cc3)nc2c1
inactive: SR leukemia 95.4% | RPMI-8226 leukemia 96.5% | OVCAR-8 ovarian 105% | OVCAR-5 ovarian 109% | OVCAR-4 ovarian 105% | SK-OV-3 ovarian 101% | IGROV1 ovarian 95.8% | OVCAR-3 ovarian 115% | HS 578T breast 106% | NCI/ADR-RES ovarian 113% | T-47D breast 122% | MDA-MB-435 melanoma 107% | SW-620 colon 115% | MCF7 breast 97.4% | HCT-116 colon 110% | HCC-2998 colon 107% | KM12 colon 105%

Cn1ncc2c(Nc3ccc(O)cc3)nc(Cl)nc21
inactive: SR leukemia 75.3% | RPMI-8226 leukemia 79.4% | OVCAR-8 ovarian 104% | OVCAR-5 ovarian 105% | OVCAR-4 ovarian 105% | SK-OV-3 ovarian 105% | IGROV1 ovarian 92.9% | OVCAR-3 ovarian 117% | HS 578T breast 102% | NCI/ADR-RES ovarian 97.3% | T-47D breast 106% | MDA-MB-435 melanoma 102% | SW-620 colon 118% | MCF7 breast 94% | HCT-116 colon 108% | HCC-2998 colon 105% | KM12 colon 106%

O=C1COCCN1c1ccc(NCc2cn(Cc3cccc4ccccc34)c3ccccc23)cc1
inactive: SR leukemia 74.5% | RPMI-8226 leukemia 82.1% | OVCAR-8 ovarian 83.4% | OVCAR-5 ovarian 41.7% | OVCAR-4 ovarian 69.8% | SK-OV-3 ovarian 62% | IGROV1 ovarian 27.2% | OVCAR-3 ovarian 87.9% | HS 578T breast 84.3% | NCI/ADR-RES ovarian 78.2% | T-47D breast 43.1% | MDA-MB-435 melanoma 98% | SW-620 colon 83% | MCF7 breast 63.4% | HCT-116 colon 39.3% | HCC-2998 colon 103% | KM12 colon 96.5%

CC/C=C(\C)C(CCC)(CN=O)C(=O)OCC (stereo unspecified)
inactive: SR leukemia 87.6% | RPMI-8226 leukemia 96.3% | OVCAR-8 ovarian 105% | OVCAR-5 ovarian 113% | OVCAR-4 ovarian 110% | SK-OV-3 ovarian 99.9% | IGROV1 ovarian 118% | OVCAR-3 ovarian 127% | HS 578T breast 143% | NCI/ADR-RES ovarian 108% | BT-549 breast 112% | MDA-MB-435 melanoma 117% | SW-620 colon 109% | MCF7 breast 102% | HCT-116 colon 92.2% | HCC-2998 colon 96.2% | KM12 colon 112%

O=C(CCCCCCSc1nc(-c2ccc(Cl)cc2)cc(-c2ccc(Cl)cc2)n1)NO
active: SR leukemia 5.47% | NCI/ADR-RES ovarian 3.91%
inactive: RPMI-8226 leukemia 34.9% | OVCAR-8 ovarian 20.5% | OVCAR-5 ovarian 39.4% | OVCAR-4 ovarian 35.9% | SK-OV-3 ovarian 17.4% | IGROV1 ovarian 27.6% | OVCAR-3 ovarian 22.9% | HS 578T breast 69.5% | T-47D breast 13.2% | SW-620 colon 35.8% | MCF7 breast 14.5% | HCT-116 colon 18.4% | HCC-2998 colon 78.7% | KM12 colon 47.4%

O=C(Nc1ccc(Nc2ccncc2)cc1)c1ccc([N+](=O)[O-])cc1
active: SR leukemia -45.3%
inactive: RPMI-8226 leukemia 22.8% | OVCAR-8 ovarian 61% | OVCAR-5 ovarian 101% | OVCAR-4 ovarian 67.3% | SK-OV-3 ovarian 88.6% | IGROV1 ovarian 85.4% | OVCAR-3 ovarian 60.4% | HS 578T breast 95.4% | NCI/ADR-RES ovarian 92% | T-47D breast 29.7% | MDA-MB-435 melanoma 79.5% | SW-620 colon 30.5% | MCF7 breast 51.6% | HCT-116 colon 27.3% | HCC-2998 colon 66.7% | KM12 colon 79.5%

COCCCNc1nc(NC(=O)c2cc(Br)cc(C(F)(F)F)c2)cc(-c2cccnc2)n1
inactive: SR leukemia 83.4% | RPMI-8226 leukemia 65.6% | OVCAR-8 ovarian 87.5% | OVCAR-5 ovarian 100% | OVCAR-4 ovarian 92.3% | SK-OV-3 ovarian 92.2% | IGROV1 ovarian 91.3% | OVCAR-3 ovarian 109% | HS 578T breast 83% | NCI/ADR-RES ovarian 99.5% | T-47D breast 65% | MDA-MB-435 melanoma 88.4% | SW-620 colon 86.9% | HCT-116 colon 85.6% | HCC-2998 colon 114% | KM12 colon 105%

COc1ccc(/C=C(/C2=NCCN2)n2ccc3ccccc32)cc1
inactive: SR leukemia 79.5% | RPMI-8226 leukemia 93.1% | OVCAR-8 ovarian 97.1% | OVCAR-5 ovarian 90% | OVCAR-4 ovarian 94.8% | SK-OV-3 ovarian 97.1% | IGROV1 ovarian 82.8% | OVCAR-3 ovarian 97.9% | HS 578T breast 84.4% | NCI/ADR-RES ovarian 93% | T-47D breast 86.2% | MDA-MB-435 melanoma 89.9% | SW-620 colon 87.1% | HCT-116 colon 83% | HCC-2998 colon 98.5% | KM12 colon 95.8%

O=C(OCc1ccc2c(Cl)cc(Cl)c(O)c2n1)N1CCN(C(=O)c2cc3cc(F)ccc3[nH]2)CC1
inactive: SR leukemia 16.7% | RPMI-8226 leukemia 21.4% | OVCAR-5 ovarian 40.7% | OVCAR-4 ovarian 40% | SK-OV-3 ovarian 19.3% | IGROV1 ovarian 11.2% | HS 578T breast 12.5% | T-47D breast 62.2% | SW-620 colon 16.9% | MCF7 breast 14.5% | HCC-2998 colon 22.6%
active: OVCAR-8 ovarian 7.64% | OVCAR-3 ovarian -44.1% | NCI/ADR-RES ovarian 2.35% | MDA-MB-435 melanoma -54.5% | HCT-116 colon 5.58% | KM12 colon -15.2%

COc1ccc(C(C(=O)O)c2ccc(OC)cc2)cc1
inactive: SR leukemia 106% | RPMI-8226 leukemia 111% | OVCAR-8 ovarian 113% | OVCAR-5 ovarian 108% | OVCAR-4 ovarian 103% | SK-OV-3 ovarian 116% | IGROV1 ovarian 118% | OVCAR-3 ovarian 101% | HS 578T breast 129% | NCI/ADR-RES ovarian 117% | T-47D breast 118% | MDA-MB-435 melanoma 115% | SW-620 colon 107% | HCT-116 colon 108% | HCC-2998 colon 116% | KM12 colon 111%

CCN(CC)c1ccc(/C=C/C=C2\NC(=O)NC2=O)cc1
inactive: SR leukemia 21.1% | RPMI-8226 leukemia 41% | OVCAR-8 ovarian 36% | OVCAR-5 ovarian 58.1% | OVCAR-4 ovarian 50.5% | SK-OV-3 ovarian 29.1% | IGROV1 ovarian 49.7% | OVCAR-3 ovarian 25.5% | HS 578T breast 50.4% | T-47D breast 31.9% | SW-620 colon 31.2% | MCF7 breast 20.4% | HCT-116 colon 10.1% | HCC-2998 colon 37.2% | KM12 colon 32.4%
active: NCI/ADR-RES ovarian 3.98% | MDA-MB-435 melanoma -5.48%
